Compound activity: PubChem, National Center for Advancing Translational Sciences (NCATS)
A selection: hits, their analogues and other compounds. The true share with any hit is near 21%.
DT40 TDP1 no CPT: qHTS for Inhibitors of human tyrosyl-DNA phosphodiesterase 1 (TDP1): qHTS in cells in absence of CPT | Potency, µM (series often up to 46.2 µM), actives largely listed as inhibitors | 15% of 420,000 active | DT40 Tdp1-/- hTDP1 cells, no CPT, ATP luminescence, 48 h; further: nearly all actives have a fitted effect of over 55% in size
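Compound effects on proliferation are scored in DT40 Tdp1-/-;hTDP1 cells in the absence of CPT. ATP levels (CellTiter-Glo luminescence) are recorded after a ≥48 hr, 37 °C incubation.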
RORgamma inh: blocks mouse ROR gamma transcriptional activity; P51450; Drosophila S2 Gal4-RORgamma UAS-luciferase reporter, 20 h; Potency, µM (titrated, usually from 53.6 µM), actives largely listed as inhibitors; 5.4% of 310,000 active; AID 2551; further: nearly all actives have a fitted effect of over 60% in size
Target sequence (P51450 whole entry, looked up, the tested form may be a part): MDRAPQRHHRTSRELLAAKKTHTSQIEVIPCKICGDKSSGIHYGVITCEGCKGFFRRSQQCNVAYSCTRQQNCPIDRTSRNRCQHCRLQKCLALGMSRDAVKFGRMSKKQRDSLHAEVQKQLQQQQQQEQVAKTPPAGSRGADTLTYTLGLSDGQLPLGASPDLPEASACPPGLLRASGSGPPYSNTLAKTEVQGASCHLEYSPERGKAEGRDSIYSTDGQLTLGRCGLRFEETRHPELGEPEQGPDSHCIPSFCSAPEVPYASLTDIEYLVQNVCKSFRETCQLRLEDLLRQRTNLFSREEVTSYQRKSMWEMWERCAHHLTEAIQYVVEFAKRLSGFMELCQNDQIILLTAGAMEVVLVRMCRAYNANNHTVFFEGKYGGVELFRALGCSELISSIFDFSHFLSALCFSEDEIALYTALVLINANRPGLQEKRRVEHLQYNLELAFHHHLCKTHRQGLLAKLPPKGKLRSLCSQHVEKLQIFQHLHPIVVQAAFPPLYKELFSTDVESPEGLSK
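Schneider cells (Drosophila), stable Gal4 DBD–ROR gamma + UAS-luc; 1 hr cmpd preincubation; Cu2+ induction 700 uM final; 20 hr ambient; luminescence.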
IL-1B inflam inh: inhibitors of inflammasome signaling (IL-1 beta secretion); THP-1 LPS/ATP IL-1B secretion, AlphaLISA, 16 h; active compounds read low; activity change, % at 57.5 µM; 4.7% of 360,000 active; AID 743279; in the data active means activity change below about -50%; inconclusive means mostly about -30% to -49%
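Secreted IL-1B measured by AlphaLISA bead assay after 16 h compound exposure of THP-1 cells; compounds (final up to 57.5 uM) added 1 h before LPS (250 ng/mL) and ATP (1.25 mM) stimulation; lower signal means less secretion.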
Gal4-VP16 FLuc: counter-screen for ROR gamma inhibitors: Gal4-VP16 reporter; 3.5% of 310,000 active; Potency, µM (series often up to 53.6 µM), most hits filed as inhibitors; AID 2546; Drosophila S2 Gal4-VP16 UAS-luciferase, luminescence, 20 h;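 further: Gal4-VP16 expression switched on by copper sulfate through the metallothionein promoter; nearly all actives have a fitted effect of over 50% in size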
ELG1 DNA repair: ELG1-dependent DNA repair inhibition; Potency, µM (doses to about 46.1 µM), usual class: inhibitors; HEK293T ELG1-luciferase reporter, luminescence, 16 h; DNA damage induced by 5-fluorouridine; 2.3% of 330,000 active; AID 504467; further: nearly all actives have a fitted effect of over 55% in size
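Luminescence from the luciferase reporter, measured 30 min after ONE-Glo reagent at room temperature, was the read-out. Beforehand, 2,000 cells per well were exposed for 16 hr at 37 °C to 5-fluorouridine together with compound or vehicle.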
DT40 TDP1 CPT: growth inhibition of DT40 Tdp1-/-;hTDP1 cells with camptothecin (screen for TDP1 inhibitors) | chicken DT40 Tdp1-/-;hTDP1 cells + 20 nM CPT, ATP luminescence, 48 h | Potency, µM (titrated, usually from 46.2 µM), hits mostly inhibitors | 12% of 420,000 active | AID 686979; further: nearly all actives have a fitted effect of over 55% in size
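Chicken DT40 Tdp1-/- cells stably complemented with human TDP1 were seeded at 400 cells/well in medium containing 20 nM camptothecin, exposed to pin-transferred compounds, and grown at 37 °C for at least 48 hr. Viability was read as ATP luminescence.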
Hits are given with their value; i = inactive; ? = inconclusive; nt = no result given; [ ] = dose if it differs, or a comment. Unless noted, the call rests on the fitted dose curve; in most records, active means well fitted curve in the direction sought with a large enough effect; inconclusive means small, poorly fitted or top-dose-only effect, or another doubt; inactive means no such curve, though single readings can be large; an effect the other way counts as inactive or inconclusive.

SMILES	DT40 TDP1 no CPT	RORgamma inh	IL-1B inflam inh	Gal4-VP16 FLuc	ELG1 DNA repair	DT40 TDP1 CPT
N/C(=N\OC(=O)c1cccc(Cn2cc(C(F)(F)F)ccc2=O)c1)c1ccc(Cl)cc1	21µM	i	?	?	i	?
Cc1cc(O)ccc1N/C=C(\C#N)c1nc2ccccc2o1	11.6µM	i	i	i	i	?
C=Cn1ccnc1P(=S)(c1ccc2c(c1)c1ccccc1n2CC)c1nccn1C=C	?	?	?	?	?	29µM
COCC(=O)Nc1ccc(C)c(Cl)c1	i	i	i	i	i	i
CC1CN(S(=O)(=O)c2cccc(C(=O)Nc3ccc4c(c3)CCC4)c2)CC(C)O1 (stereo unspecified)	1.2µM	?	?	i	?	1.2µM
O=C(CSC1CCCCC1)Nc1nccs1	i	i	i	i	?	i
Cc1ccc(C=Nc2ccccc2C(N)=O)s1	3.66µM	i	i	?	i	4.11µM
COc1cc(OC)c(/C=C/c2ccccn2)c(OC)c1	2.82µM	nt	nt	nt	nt	3.16µM
CCc1nc2nc(C)c(NS(=O)(=O)c3ccc(C)cc3)c(=O)n2[nH]1	i	nt	nt	nt	nt	i
Cc1cc(NC(=O)Cn2cc(C(F)(F)F)cc(Cl)c2=O)no1	i	i	i	i	i	i
CC(C)C[C@H]1CN([C@@H](CC(C)C)CN2CCC[C@H]2CN2C(=O)C(=O)NC[C@@H]2Cc2ccccc2)C(=O)C(=O)N1CCc1ccccc1	i	nt	i	nt	nt	i
O=C(NCC(c1cccnc1)N1CCN(c2ccccc2F)CC1)c1ccccc1 (stereo unspecified)	?	i	i	i	i	?
COc1ccc(-c2cc(=O)oc3cc(OC(=O)C4CCCCC4)ccc23)cc1	18µM	i	i	i	?	?
OCC[C@@H]1C[C@H](O)[C@@H](O)[C@@]2(CCCO2)O1	i	nt	i	nt	nt	i
CCc1ccc(NC(=O)Cn2c(=O)n(-c3cc(OC)c(OC)c(OC)c3)c(=O)c3ccccc32)cc1	i	nt	nt	nt	nt	i
CC1(C)Cc2nc3sc4c(NCCO)ncnc4c3cc2CS1	21µM	4µM	i	?	i	?
CCOC(=O)C1CCCN(C(=O)Cn2cnc3sc(C)c(S(=O)(=O)N4CCOCC4)c3c2=O)C1 (stereo unspecified)	i	i	-53	i	i	i
Cc1ccc(NC(=O)C2CCN(S(=O)(=O)c3ccc4c(c3)OCCO4)CC2)c(O)c1	i	nt	i	nt	i	i
CCC(Sc1nc2c(sc3ccccc32)c(=O)n1CCc1ccccc1)C(=O)N(CC)CC (stereo unspecified)	?	nt	nt	nt	nt	i
Cc1ccc2nc3c(cc(C(=O)NCCN4CCOCC4)c(=N)n3CCCN3CCOCC3)c(=O)n2c1	i	i	i	i	i	i
CC(=O)Oc1ccccc1N(C(C)=O)S(=O)(=O)c1ccc(C)cc1	i	i	i	i	i	i
CC(=O)N1CCC2(CC1)CCN(C(=O)Nc1cccc(F)c1)CC2	i	i	nt	i	nt	i
COc1ccc(C2CC(c3ccccc3)=NN2C(=O)COC(=O)c2cccc(O)c2)cc1 (stereo unspecified)	?	nt	i	nt	16µM	?
O=C(/C=C\Nc1ccccn1)c1ccc(Cl)cc1	?	7.1µM	i	10µM	?	?
CN(C)CCn1c(=S)[nH]c2ccccc2c1=O	i	i	i	i	i	i
SMILES	DT40 TDP1 no CPT	RORgamma inh	IL-1B inflam inh	Gal4-VP16 FLuc	ELG1 DNA repair	DT40 TDP1 CPT
CCOCCCNS(=O)(=O)c1ccc(NC(=O)C2CC(=O)N(c3ccc(C)cc3)C2)cc1 (stereo unspecified)	?	i	i	i	i	i
CCc1c(C)nc2cc(-c3cc(OC)cc(OC)c3)nn2c1N1CCCC1	23µM	7.1µM	?	13µM	?	29µM
Cc1ccccc1-c1cnc(C(O)c2cccc(C)c2C)[nH]1 (stereo unspecified)	?	nt	i	nt	nt	?
Cc1[nH]c2ccccc2c1/C=C/c1c(C)[nH]c2ccccc12	10µM	nt	nt	nt	nt	11.2µM
NC(Cc1ccc(F)cc1)c1csc(Nc2ccc(S(N)(=O)=O)cc2)n1 (stereo unspecified)	?	nt	i	nt	nt	?
Cc1cc2c(c(-c3cnccn3)c1)OC(CNC(=O)c1cc(Cl)ccc1F)C2 (stereo unspecified)	i	nt	nt	nt	nt	i
O=C1NC(=S)N/C1=C/c1cc2c(cc1[N+](=O)[O-])OCO2	0.58µM	i	i	i	i	4.1µM
O=C(CC(=O)c1ccccc1)Nc1ccccc1C(F)(F)F	i	i	i	?	?	i
COc1ccc(-c2noc(CCCC(=O)Nc3ccc(C(N)=O)cc3)n2)cc1	i	1.58µM	i	2.51µM	?	i
Cc1ccc(N2CC(C(=O)N/N=C/c3c(F)cccc3Cl)CC2=O)cc1 (stereo unspecified)	?	i	i	i	9.2µM	i
Cc1nc(-c2ccccc2)sc1C(=O)NN	i	13µM	i	11µM	i	i
c1ccc(-n2cc(CNCCc3cscn3)c(-c3ccc4c(c3)OCO4)n2)cc1	23.1µM	i	-72.5	i	i	?
Cc1cc2nc(C3CCN(Cc4nnnn4Cc4cccs4)CC3)[nH]c2cc1C	6.3µM	i	i	i	i	3.5µM
CC1=CN2C(=N)/C(=C\c3cn(CCCOc4ccccc4)c4ccccc34)C(=O)N=C2S1	?	7.08µM	i	5.01µM	?	14.6µM
C=Cc1cc2c(cc1O)CCC1C2CCC2(C)C(O)CCC12 (stereo unspecified)	16µM	nt	?	nt	nt	?
O=C(Cc1csc(NC(=O)Nc2ccc(Cl)cc2)n1)NC1CCCC1	?	nt	-53	nt	i	?
CO[C@H]1COC(=O)[C@H](C)COC(=O)C/C=C\[C@@H](C)[C@H](OC)COC(=O)C/C=C\[C@@H]1C	nt	i[10 µM]	nt	i[10 µM]	nt	nt
COCCn1c(=N)c(C(=O)NC(C)c2ccccc2)cc2c(=O)n3cc(C)ccc3nc21 (stereo unspecified)	i	nt	nt	nt	nt	i
Cc1nnc(NC(=O)C2CC(=O)N(c3ccc4c(c3)OCCO4)C2)s1 (stereo unspecified)	i	nt	i	nt	i	i
Cn1cnc(S(=O)(=O)N2CCCC(C(=O)NCc3ccc(Cl)cc3)C2)c1 (stereo unspecified)	i	nt	nt	nt	nt	i
CC(C)CC(=O)Nc1ccc(C(=O)CN2C(=O)NC3(CCOc4ccccc43)C2=O)cc1 (stereo unspecified)	i	nt	i	nt	i	18µM
Cc1cccc(N2CCN(C(=O)c3ccc4c(c3)N(Cc3cccc(Cl)c3)C(=O)c3ccccc3S4(=O)=O)CC2)c1C	i	nt	nt	nt	nt	i
O=c1cc(N2CCN(c3ccc(F)cc3)CC2)[nH]c(=O)n1-c1cccc(Br)c1	18µM	nt	nt	nt	nt	10µM
Cc1ccc(C(C)NC(=O)c2cc3cc(Br)ccc3oc2=N)cc1 (stereo unspecified)	21µM	i	i	i	i	23µM
COc1ccc(C2=Nc3ccccc3N(C(=O)c3cccnc3)C2C(=O)NC(C)(C)C)cc1 (stereo unspecified)	i	nt	i	nt	nt	i
